Experimental findings from PubChem BioAssay (NCI) are described below.

Common to all, as to assay: NCI-60 one-dose screen, 48 h (100 = growth as untreated, 0 = no growth, -100 = all killed)
What all share (details): 10 µM unless noted

Assay [1] has as its system HCT-15 colon.
Assay [2] has as its system HT29 colon.
The subject of assay [3] is SNB-75 CNS.
Assay [4] relates to SNB-19 CNS.
The subject of assay [5] is PC-3 prostate.
In assay [6] the test system is SK-MEL-5 melanoma.
Assay [7] concerns UACC-62 melanoma.
Assay [8] relates to LOX IMVI melanoma.
Assay [9] concerns SK-MEL-28 melanoma.
The subject of assay [10] is SK-MEL-2 melanoma.
Assay [11] relates to EKVX NSCLC.
The subject of assay [12] is SN12C renal.
The test system of assay [13] is UO-31 renal.
Assay [14] relates to TK-10 renal.
For assay [15], the system named is ACHN renal.
Assay [16] deals with CAKI-1 renal.
The test system of assay [17] is CCRF-CEM leukemia.
For assay [18], the system named is MOLT-4 leukemia.
The test system of assay [19] is A498 renal.

The structures appear in SMILES notation. This is part of a sample that, as a whole, favours compounds with a hit. Of some 83,000 tested, about 20% had one in any assay.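 Single-concentration screen, 48 h exposure, 96-well plates. Endpoint: percent growth. Below 10 = active.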 Values without a mark were called inactive. Activity calls are given as the source filed them.

For `CCc1c(Nc2ccc(C)cc2)[nH]c(N)nc1=S`, the growth in [1] is 99.7%; in [2], 103%; in assay [3] it was 93.5%; in assay [4], 98.3%; in [5], 107%; in assay [6], 101%. In addition, the growth in assay [7] is 93.8%; in assay [8], 105%; in [9], 104%; in assay [10] it was 103%; in assay [11], 84.9%; in [12], 98.4%. Besides, the growth in assay [13] was 91.5%; in [14], 111%; in [15], 98%; in assay [16], 89.8%; in [17], 107%; in [18], 110%.

Consider `O=C(N/N=C/c1ccc(F)cc1)c1ccccc1Nc1cccc(C(F)(F)F)c1`, for which the growth in assay [1] is 85.6%; in assay [2], 118%; in assay [3] it was 99.5%; in assay [4] it was 90.2%; in assay [5], 96.2%; in assay [6], 109%. Further, the growth was 101% in [7]; 86.6% in assay [8]; 91.2% in assay [9]; 114% in assay [10]; 102% in assay [11]; 102% in assay [12]. In addition, the growth in assay [13] is 94.1%; in assay [14], 130%; in assay [15], 102%; in assay [16], 112%; in [19], 70.8%; in assay [17], 6.32% (active). Further, the growth in assay [18] was 7.44% (active).

For the compound `CC(=O)c1c(C)[nH]c(-c2nc3ccc(N4CCN(C)CC4)cc3[nH]2)c1-c1ccccc1`, the growth is 14.9% in assay [1]; 14.5% in assay [2]; -10.6% (active) in assay [3]; 33.2% in assay [4]; 32% in assay [5]; 11.8% in assay [6]. In addition, the growth in assay [7] is 14.3%; in assay [8], 6.13% (active); in assay [9], 47.3%; in [10], 48.6%; in assay [11], 35.5%; in assay [12] it was 37.7%. The growth in assay [13] was 5.51% (active); in assay [14] it was 23.9%; in assay [15], 19.4%; in assay [16] it was 7.67% (active); in [19] it was 31.8%; in [17] it was 49.1%. Also, the growth in assay [18] is 50.7%.

For `O=C(Nc1nc(-c2ccccc2Cl)cs1)c1cc(-c2ccccc2)nc2ccc(Cl)cc12`, the growth in assay [1] is 11.9%; in [2], 85.3%; in [3] it was 92.9%; in [4], 80.6%; in assay [5], 73.2%; in assay [6], 43.8%. Besides, the growth in [7] is 41.8%; in [8] it was 21.6%; in [9], 70.8%; in assay [10], 69.9%; in [11], 92.2%; in [12], 37.9%. Further, the growth in assay [13] is 52.3%; in assay [14], 88%; in assay [15] it was 84.9%; in assay [16], 81.5%; in [17], 18.8%; in assay [18], 25.8%.

In the case of `CCN1C(=O)N(CC)C2NC(SC)=NC21` (stereo unspecified), the growth was 103% in assay [1]; 108% in assay [2]; 86% in assay [3]; 97.8% in assay [4]; 99.5% in assay [5]; 104% in assay [6]. The growth in assay [7] is 96.2%; in assay [8], 93.1%; in [9] it was 97.8%; in assay [10], 111%; in assay [11], 97.6%; in assay [12] it was 95.9%. Moreover, the growth is 89.7% in [13]; 115% in assay [14]; 99.8% in assay [15]; 87.9% in assay [16]; 90.2% in assay [19]; 102% in assay [18].

For the compound `Nc1nnc(C(=O)c2cnc3n(c2=O)CCCCC3)s1`, the growth was 102% in assay [1]; 115% in assay [2]; 85.7% in assay [3]; 102% in assay [4]; 101% in [5]; 98.5% in assay [6]. The growth in assay [7] was 93.3%; in assay [8], 89%; in assay [9], 106%; in [10], 112%; in assay [11] it was 98.8%; in assay [12], 95.1%. For the same compound, the growth in [13] is 86.3%; in [14] it was 102%; in assay [15] it was 101%; in [16], 92.3%; in assay [17] it was 128%; in [18] it was 97.1%.

Take `O=C1NC(=O)C(=Cc2cn(Cc3ccccn3)c3ccccc23)C(=O)N1`: the growth was 102% in [1]; 111% in assay [2]; 89.2% in assay [3]; 99.7% in assay [4]; 94.2% in assay [5]; 98.3% in [6]. In addition, the growth is 85.7% in assay [7]; 96.7% in [8]; 114% in assay [9]; 102% in assay [10]; 98% in assay [11]; 102% in assay [12]. The growth in assay [13] is 75.5%; in assay [14], 59.8%; in assay [15], 104%; in assay [16] it was 13.9%; in [19] it was -90.4% (active); in assay [17], 95.8%. Also, the growth in assay [18] is 100%.

As for `O=C(O)c1ccc[n+](CC(=O)N2CCN(c3cc4c(cc3F)c(=O)c(C(=O)O)cn4C3CC3)CC2)c1`, the growth in assay [1] is 73.4%; in [2] it was 92.9%; in assay [3], 79.4%; in assay [4], 87.1%; in [5], 87.3%; in [6] it was 91.7%. Also, the growth in [7] is 48.9%; in assay [8], 30.2%; in [9], 60.4%; in [10], 86.1%; in [11], 107%; in assay [12], 29.4%. Further, the growth in assay [13] was 71.8%; in assay [14] it was 112%; in assay [15] it was 72.8%; in assay [16] it was 92.8%; in [19], 98%; in [17], -25.6% (active). The growth in assay [18] was 12.6%.

In the case of `CC(=O)c1cccc(NS(=O)(=O)c2cccc(C(=O)Nc3ccc(Br)cc3)c2)c1`, the growth in [1] is 62.8% [25 µM]; in assay [2], 78.4% [25 µM]; in assay [3], 70.5% [25 µM]; in [4] it was 53.9% [25 µM]; in assay [5], 48.8% [25 µM]; in [6] it was -13.7% [25 µM] (active). For the same compound, the growth in assay [7] was 38.9% [25 µM]; in assay [8], 50.5% [25 µM]; in assay [9], 71.3% [25 µM]; in assay [10] it was 50.6% [25 µM]; in assay [11], 27.1% [25 µM]; in assay [12] it was 58% [25 µM]. Further, the growth in assay [13] was 41% [25 µM]; in [14], 80.7% [25 µM]; in assay [15], 61.5% [25 µM]; in assay [16], 39.6% [25 µM]; in [17], 47.7% [25 µM]; in [18] it was 38.7% [25 µM].

With `O=S(=O)(NCCCNc1nccc(-c2c(-c3cccc(O)c3)nc3occn23)n1)c1ccc(Br)cc1`, the growth in assay [1] was 102%; in assay [2] it was 38.9%; in assay [3], 97.4%; in assay [4] it was 118%; in [5] it was 91.1%; in assay [6] it was 47.1%. The growth in assay [7] was 8.87% (active); in assay [8], 46.8%; in assay [9] it was 35.5%; in [10], 54.3%; in assay [11], 105%; in [12] it was 80.3%. The growth in assay [13] was 90.8%; in assay [14], 135%; in assay [15], 84.9%; in assay [16], 75.6%; in [17], 87.9%; in assay [18], 72.9%.

With `COc1ccc2nc(N=Nc3c(O)ccc4ccccc34)sc2c1`, the growth in [1] was 31.4%; in assay [2] it was 28.2%; in assay [3], 49.4%; in [4] it was 31.8%; in assay [5], 49.1%; in [6], 4.14% (active). In addition, the growth in [7] is 7.36% (active); in assay [8] it was 12.8%; in [9], 35.5%; in [10], 59.3%; in [11], 17.8%; in [12], 50.4%. The growth in assay [13] is 20.7%; in assay [19] it was 79%; in assay [17], 31.3%; in assay [18] it was 19.9%.

In the case of `Clc1ccc(C2CC(c3cccc(Nc4ccncc4)c3)=NN2c2ccccc2)cc1` (stereo unspecified), the growth in assay [1] is -48.4% (active); in assay [2], -9.64% (active); in assay [3], 76.2%; in assay [4] it was 79.7%; in assay [5], 36%; in assay [6], 68.6%. Moreover, the growth in [7] was 93.9%; in [8], 25.6%; in [9], 9.8% (active); in assay [10], 83.7%; in assay [11], 89.8%; in assay [12], 76.6%. For the same compound, the growth was 63.2% in assay [13]; 57.4% in [14]; 78.1% in assay [15]; 52.6% in assay [16]; 84% in [19]; 36.7% in assay [17]. Also, the growth in [18] is -6.03% (active).

For the compound `CCCc1cc2c(cc1Br)OCO2`, the growth in [1] was 101%; in [2] it was 100%; in assay [3], 99.9%; in assay [4] it was 106%; in [5], 85.7%; in assay [6], 99.6%. Besides, the growth in [7] was 101%; in assay [8] it was 95.2%; in assay [9], 105%; in [11] it was 94.4%; in [12], 97.3%; in [13] it was 95%. In addition, the growth in [14] is 100%; in assay [15], 105%; in assay [16] it was 104%; in assay [19], 98.6%; in assay [17], 96.5%; in assay [18], 110%.

Regarding `Brc1ccc(C2CC(c3cccc(Nc4ccncc4)c3)=NN2c2ccccc2)cc1` (stereo unspecified), the growth is 13.5% in assay [1]; 4.59% (active) in [2]; 79.6% in assay [3]; 94.3% in [4]; 52.4% in [5]; 82.2% in assay [6]. For the same compound, the growth was 98.6% in assay [7]; 53.4% in assay [8]; 73.3% in assay [9]; 102% in assay [10]; 95.7% in assay [11]; 74.6% in assay [13]. The growth in assay [14] is 94.4%; in [15], 91.3%; in assay [16] it was 81.1%; in [19], 80.2%; in assay [17], 63.2%; in assay [18], 47.3%.

With `Clc1cc(Cl)cc(N2N=C(c3cccc(Nc4ccncc4)c3)CC2c2ccc(Br)cc2)c1` (stereo unspecified), the growth in assay [1] was -66.5% (active); in assay [2], -12.2% (active); in assay [3] it was 78.3%; in assay [4], 85.8%; in assay [5], 33.3%; in [6], 79%. Further, the growth is 102% in assay [7]; -88.4% (active) in assay [8]; -21.8% (active) in assay [9]; 99.2% in assay [10]; 58.3% in assay [12]; 52.1% in assay [13]. The growth was 71.4% in assay [14]; 46.3% in assay [15]; 48.2% in assay [16]; 88.8% in assay [19]; -12.9% (active) in assay [17]; 3.97% (active) in assay [18].

As to `CCOc1cc(CNc2ccc(N3CCOCC3)c(C(=O)O)c2)ccc1OC`, the growth was 96.4% in assay [1]; 98.1% in assay [2]; 108% in [3]; 94.6% in assay [4]; 98.9% in [5]; 99.8% in assay [6]. Besides, the growth in assay [7] was 90.3%; in assay [8] it was 99.5%; in assay [9] it was 100%; in assay [10], 98.7%; in [11] it was 96.9%; in assay [12], 94.2%. For the same compound, the growth is 98.1% in assay [13]; 94.7% in [14]; 108% in assay [15]; 102% in [16]; 106% in [17]; 104% in assay [18].
